Assay outcomes from PubChem.
IL2 activator – activators of IL-2. IL-2 activation reporter assay, cell-based qHTS; stimulated with anti-CD3/CD4/CD28 beads; in transgenic mouse T cells. activation, % (series mostly up to about 46 µM). 0.065% of 360,000 active. AID 652025; in the data active = activation above about 50%; inconclusive = mostly about 30% to 49%; note: 0% is about no effect
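First, unstimulated transgenic mouse T cells were exposed to compound for 60 min. Next, anti-CD3/anti-CD4-coated beads with anti-CD28 were added. Finally, after 18 h at 37 degrees C, EGFP and DsRed were imaged.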
ClpP mod – qHTS Assay for Activators of ClpP; Potency, µM (doses to about 57.5 µM), without a hit: top-dose activity change, negative = active; ATP-dependent Clp protease proteolytic subunit (Bacillus subtilis (strain 168)), P80244; purified B. subtilis ClpP, FRET peptide cleavage, 20 min; 1.9% of 340,000 active; active = well fitted falling curve with a large enough effect; inconclusive = small, poorly fitted or top-dose-only effect; inactive = no such curve, though single readings can be large or run the other way; note: potency is the fitted concentration of half-maximal effect; the source files actives as falling curves though it sought activators and does not explain the sign; nearly all actives have a fitted effect of over 65% in size
Target sequence (P80244 whole entry, looked up): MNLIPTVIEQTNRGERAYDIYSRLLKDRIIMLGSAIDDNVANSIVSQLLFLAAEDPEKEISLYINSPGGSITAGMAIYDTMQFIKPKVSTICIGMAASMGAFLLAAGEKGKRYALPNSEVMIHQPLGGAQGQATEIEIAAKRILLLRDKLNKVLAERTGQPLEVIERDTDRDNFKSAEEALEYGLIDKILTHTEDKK
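FRET quenching reversal measured ClpP activation: 10 microg/mL B. subtilis ClpP at pH 8 with the FRET-FV decapeptide, read at 430 nm after 320 nm excitation. The 20-min minus 0-min signal was scaled between DMSO/no-enzyme wells and ADEP (5.8 microM final).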
PKM2 activator – increases activity of human pyruvate kinase M2 | P14618 | purified PKM2, Kinase-Glo ATP luminescence, activation; response scale: 0% is enzyme alone, no compound | Potency, µM (top dose mostly 57.5 µM), for the others: at the highest dose activation, most hits filed as activators | 0.34% of 260,000 active | AID 1631; note: potency is the fitted concentration of half-maximal effect; % is set by controls: 0 for no effect and ±100 for the full control effect; nearly all actives have a fitted effect of over 55% in size
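hPK-M2, >95% pure; 0.1 mM ADP / 0.5 mM PEP final; imidazole pH7.2 buffer w/ 7 mM MgCl2, 50 mM KCl; 1 h RT; Kinase-Glo lum. Intermediate enzyme activity for dual inhibitor/activator qHTS.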
NPSR antagonist – neuropeptide S receptor (human) antagonism, cAMP; Q6W5P4; CHO-NPSR cells, cAMP TR-FRET, antagonist mode; Potency, µM (top dose mostly 38.3 µM), for the others: at the highest dose activity change, negative = inhibition, most hits filed as inhibitors; 1% of 220,000 active; note: potency is the fitted concentration of half-maximal effect; % is set by controls: 0 for no effect and ±100 for the full control effect; nearly all actives have a fitted effect of over 50% in size
Target sequence (Q6W5P4 whole entry, looked up): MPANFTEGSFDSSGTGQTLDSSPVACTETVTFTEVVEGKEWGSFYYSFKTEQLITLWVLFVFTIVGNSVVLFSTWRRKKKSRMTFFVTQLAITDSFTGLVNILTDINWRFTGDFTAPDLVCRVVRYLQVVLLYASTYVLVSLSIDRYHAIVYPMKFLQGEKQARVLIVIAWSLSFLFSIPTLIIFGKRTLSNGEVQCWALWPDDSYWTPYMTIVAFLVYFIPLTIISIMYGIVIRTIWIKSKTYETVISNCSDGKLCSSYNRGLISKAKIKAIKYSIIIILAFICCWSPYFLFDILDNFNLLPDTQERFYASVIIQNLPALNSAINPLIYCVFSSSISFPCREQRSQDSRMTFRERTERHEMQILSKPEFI
* = called active by the depositor; ? = inconclusive; / = no result shown; [ ] = remark or other dose. Sampled rows, rich in hits. Any-hit rate of the full collection: about 2%. Unless noted, calls come from the whole dose curve; as a rule, active = well fitted curve in the direction sought with a large enough effect; inconclusive = small, poorly fitted or top-dose-only effect, or another doubt; inactive = no such curve, though single readings can be large; an effect the other way counts as inactive or inconclusive.

SMILES	IL2 activator	ClpP mod	PKM2 activator	NPSR antagonist
Cc1ccnc2ccccc12	/	-2.2%	/	/
Cc1oc(-c2ccc(Cl)cc2)nc1CSCC(=O)NCc1ccccc1Cl	/	31.6µM*	/	/
Cc1cc(N2CCCCC2)n2ncc(-c3ccc(Cl)cc3)c2n1	-0.9	31.6µM*	-18.8%	-26.3%[46.1 µM]
CC(C)(C)c1ccc(-c2n[nH]c(=S)n2-c2ccccc2)cc1	-0.4	8.91µM*	8.4%	/
CCOC(=O)c1c(NC(=O)CSc2ccccc2C(=O)O)sc(C)c1C	-0.9	15.8µM*	-3.3%	45.3%
CCCCNC(=O)/C(C#N)=C/c1ccc2c(c1)OCCO2	-0.1	25.1µM*	-4.2%	9.8%
CC12CCC(C/C1=N/O)C2(C)C (stereo not drawn)	-0.7	0.3%	-5.1%	-28.9%
CCOC(=O)C1CCCN(S(=O)(=O)c2ccc(C)cc2)C1 (stereo not drawn)	0.2	-1.9%	-9.0%	-8.0%[46.1 µM]
CCOC(=O)c1ccc(-c2ccc(/C=C(\C#N)C(=O)NCc3cccs3)o2)cc1	60.9*	-1.2%	-9.4%	-4.6%
COc1ccccc1NC(=O)CN(c1ccc([N+](=O)[O-])cc1)S(=O)(=O)c1ccccc1	-3.2	-2.6%	10µM*	-23.9%
CCn1c(C(=O)NCc2ccccc2Br)cc2oc3ccccc3c21	/	22.4µM*	/	/
COc1ccc(-c2nc(-c3ccccc3)c(-c3ccc(O)cc3)[nH]2)cc1	/	5.01µM*	/	/
CCOc1ccc(CN2CCNC(=O)C2CC(=O)NCc2cc(C)n(C)n2)cc1 (stereo not drawn)	-3.6	0.5%	5.7%	/
O=C(c1cnc(N2CCN(c3ncccn3)CC2)c2ccccc12)N1CCN(c2ncccn2)CC1	-1.0	-6.9%	-3.4%	-16.8%[46.1 µM]
Cc1cc2cc(CN(CCCN3CCOCC3)C(=O)NC3CCCCC3)c(=O)[nH]c2cc1C	-2.6	?	-1.3%	?
COc1ccc(Cl)cc1C(=O)N1CCC2(CC1)CC(=O)c1ccccc1O2	-5.3	?	/	/
CCC(NC(=O)COC(=O)C1CC2CCCC(C1)C2=O)c1ccc(Br)cc1 (stereo not drawn)	0.0	-3.9%	/	/
Cc1cc(C)c(C#N)c(SCCS(=O)(=O)c2ccc(Cl)cc2)n1	-3.0	/	20µM*	-19.6%
CCOC(=O)c1ccc(-n2c(N)c(C(=O)OC)c3nc4ccccc4nc32)cc1	/	2.82µM*	/	/
CCc1cn([C@H]2C[C@H](O)[C@@H](CO)O2)c(=O)[nH]c1=O	1.1	0.7%	1.0%	5.7%
CC(C)c1ccccc1NC(=O)Cn1c(/C=C/c2ccccc2)nc2ccccc21	3.9	/	-4.0%	-49.2%
O=S(=O)(Nc1cccc(-c2cn3cccnc3n2)c1)c1ccc(-c2ccccc2)cc1	2.9	28.2µM*	-11.8%	-29.8%[46.1 µM]
CCOC(=O)C1CCN(CC(=O)N2CCCc3c2c(=O)oc2ccc(OCc4ccccc4)cc32)CC1	/	-10.9%	/	/
N#CC(c1ccc(Cl)cc1)c1ccc2c(C(F)(F)F)cc(C(F)(F)F)nc2n1 (stereo not drawn)	-0.7	-1.9%	-2.1%	6.31µM*
Cn1c(=O)c2c(nc(Cl)n2CC(=O)NC2(C#N)CCCCC2)n(C)c1=O	-2.4	28.2µM*	/	/
SMILES	IL2 activator	ClpP mod	PKM2 activator	NPSR antagonist
Cc1cccc(-c2cc(NC(=O)c3ccccc3C)n(-c3ccccc3)n2)c1	/	-0.4%	/	/
Nc1ccc2nc(CCCCCCc3nc4ccc(N)cc4[nH]3)[nH]c2c1	4.8	/	12.6µM*	9.3%
COc1ccccc1CNC(=O)C1CCN(Cc2cc3ccccc3n2Cc2cccc(C)c2)CC1	/	-17.2%	/	/
Cc1cc(-c2ccccc2)nc2[n+]1CCN2C	-5.5	28.2µM*	-13.1%	-7.7%[46.1 µM]
CN(Cc1cccc2cnccc12)C(=O)c1cc(COc2ccc(F)cc2Cl)on1	-5.6	1.7%	/	/
O=C(N/N=C/c1ccc(O)c(O)c1)c1cccc(S(=O)(=O)N2CCCC2)c1	-1.4	1.4%	/	/
COc1ccc(/C=N/Nc2nnc(-c3ncc[nH]3)c3ccccc23)cc1	-0.6	-7.6%	7.8%	-7.6%[46.1 µM]
CC(NC(=O)Cc1ccsc1)c1ccc(S(N)(=O)=O)cc1 (stereo not drawn)	-0.4	-1.1%	5.5%	4.3%[46.1 µM]
COc1ccc2c(=O)cc(C(=O)O)oc2c1	0.4	/	-23.6%	16.5%
C=CCn1c(=NC(=O)c2ccco2)sc2cc(C(=O)OC)ccc21	-0.8	22.4µM*	1.6%	-3.0%
COc1ccccc1-c1cnn2c(NCCc3ccccc3)cc(C)nc12	0.0	/	/	/
CC(=O)c1cccc(NC(=O)COC(=O)CCC(=O)c2ccc(F)cc2)c1	-0.7	1.3%	/	/
CCN1CCCC1CNC(=O)c1cc2c(-c3ccc(Cl)cc3)nn(C)c2s1 (stereo not drawn)	0.8	4.5%	-2.1%	-17.5%[46.1 µM]
CN(C)S(=O)(=O)c1ccc(N2CCCC2)c(C(=O)Nc2nc3c(ccc4ccccc43)s2)c1	-1.4	28.2µM*	-7.2%	15.3%
CCCn1c(-c2cc(OC)c(OC)c(OC)c2)nc2c1c(=O)[nH]c(=O)n2Cc1ccccc1	-0.7	/	/	/
Cc1ccc(CSc2nn3c(=O)c(C)nnc3s2)cc1	0.0	-1.8%	28.2%	8.7%
CCCCCCCCNC(=O)/C(C#N)=C/c1ccc2c(c1)OCCO2	0.4	8.6%	-14.0%	-13.6%
c1ccc(COc2ncnc3c2ncn3CCCN2CCN(c3ncccn3)CC2)cc1	-2.0	1.3%	/	/
Cc1c(NC(=O)CSc2nc(N)cc(N)n2)c(=O)n(-c2ccccc2)n1C	-2.5	28.2µM*	/	/
COc1ccc(CNC(=O)CCCn2nc(C)c3c(C)n(-c4ccccc4)nc3c2=O)cc1	-2.0	-1.0%	/	/
Cc1cccc(N2N=C(C(=O)O)CCC2=O)c1	1.6	-6.0%	/	/
N#Cc1c(-c2ccccc2)nc(SCc2nc(N)nc(N3CCCCC3)n2)[nH]c1=O	-0.4	-2.5%	-5.9%	6.31µM*
Cc1cc(C(=O)OCC(=O)N2CCN(C(=O)c3ccco3)CC2)c(C)n1-c1ccc(F)cc1	1.8	0.9%	-2.8%	10.7%[46.1 µM]
O=C(NC(NC(=S)Nc1ccccc1C(=O)O)C(Cl)(Cl)Cl)c1ccco1 (stereo not drawn)	-0.1	28.2µM*	-0.4%	5.0%
Clc1ccc(-c2ccc(/C=N/Nc3cc(N4CCOCC4)nc(N4CCOCC4)n3)o2)cc1	-0.3	7.94µM*	17.6%	-9.8%[46.1 µM]
SMILES	IL2 activator	ClpP mod	PKM2 activator	NPSR antagonist
COc1ccc2oc(C(=O)OCC(=O)NCC3CCCO3)c(C)c2c1 (stereo not drawn)	-1.8	12.6µM*	/	/
Cc1cccc(N2CCN(C(=O)Cn3sc4nc(C)cc(C)c4c3=O)CC2C)c1 (stereo not drawn)	0.9	-12.0%	?	?
Cc1cccc(Oc2sc(C(=O)c3ccccc3)c(N)c2C#N)c1	-0.8	14.1µM*	3.2%	?
COC(=O)c1cc(=O)nc2sc(-c3ccc(F)cc3)nn12	-1.4	28.2µM*	-18.2%	-2.1%[46.1 µM]
COc1ccc(-c2ccccc2)cc1NCc1ccccc1C	-0.4	12.6µM*	0.5%	-1.9%
O=C(O)c1cccc(Cn2c(Cl)c(/C=N/NC(=O)c3cc4ccccc4cc3O)sc2=O)c1	0.0	-0.1%	31.6µM*	13.5%
CCC(=O)Nc1ccc2c(c1)C(=O)N(C1CCCCC1)C2=O	-0.4	22.4µM*	15.9%	-5.3%[46.1 µM]
FC(F)(F)c1cccc(NC(=S)N(CCCN2CCCC2)Cc2cccn2Cc2ccc(Cl)cc2)c1	-5.7	/	-2.4%	10µM*
Cc1nn(-c2ccccc2)c2[nH]c(=O)cc(C(F)F)c12	-0.1	-5.7%	/	/
